A short description of assay [1]: A CellTox Green Cytotoxicity Assay to monitor cytotoxicity in HEK293 cells - 8 hour (AID 1224884). Note: nearly all actives have a fitted effect of over 35% in size. The procedure, abridged: (§1)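 Seeding of HEK293 cells together with cytotoxicity dye preceded a 5 h incubation at 37 C/5% CO2. Test compounds in DMSO were then added and fluorescence monitored across 40 h.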
Assay [2] in a line: qHTS RealTime-Glo MT Cell Viability Assay in HepG2 cells - 16 hour (AID 1224885). Note: nearly all actives have a fitted effect of over 50% in size. In outline: (§2)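 Cells + NanoLuc/prosubstrate dispensed (600 cells/well) → 5 h at 37 C/5% CO2 → compounds in DMSO transferred → 40 h incubation at 37 C, luminescence read at 0, 8, 16, 24, 32, 40 h.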
Assay [3] can be described thus: A CellTox Green Cytotoxicity Assay to monitor cytotoxicity in HEK293 cells - 16 hour (AID 1224888). Note: nearly all actives have a fitted effect of over 35% in size. The procedure, abridged: as §1
Assay [4] is described as follows: qHTS RealTime-Glo MT Cell Viability Assay in HepG2 cells - 0 hour (AID 1224889). Note: nearly all actives have a fitted effect of over 50% in size. The procedure, abridged:
as §2

The nature of assay [5]: A CellTox Green Cytotoxicity Assay to monitor cytotoxicity in HepG2 cells - 8 hour (AID 1224890). Note: nearly all actives have a fitted effect of over 45% in size. The procedure, abridged:
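Nonlytic assay: viable cells exclude the dye, so fluorescence scales with cell death. HepG2 at 600 cells/well, compounds added after 5 h, signal read across 40 h.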

Assay [6] can be described thus: qHTS assay to identify small molecule antagonists of the estrogen receptor alpha (ER-alpha) signaling pathway using the BG1 cell line in the presence of 0.1 nM 17-beta-estradiol - cell viability counter screen (AID 1259241). Note: nearly all actives have a fitted effect of over 40% in size. In outline:
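VM7Luc4E2 cells (endogenous full-length ER-alpha, 4xERE-luciferase), cultured 5 days in charcoal-stripped serum, exposed to compounds with 0.1 nM 17beta-estradiol (final) for 22 hr at 37C. Viability read in same wells as live-cell protease fluorescence after 30 min.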
(In qHTS, concentration-response curves come from the screen itself.)

Assay [7] can be described thus: qHTS assay to identify small molecule antagonists of the androgen receptor (AR) signaling pathway using the MDA cell line in the presence of 0.5 nM R1881 - cell viability counter screen (AID 1259242). Note: nearly all actives have a fitted effect of over 45% in size. The procedure, abridged: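 R1881 at 0.5 nM final stimulated MDA-kb2 cells during 16 hr compound treatment at 37C. Cytotoxicity read: CellTiter-Fluor fluorescence after 30 min.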

The target in assay [8] is Estrogen receptor (Homo sapiens) (UniProt P03372). Description: qHTS assay to identify small molecule antagonists of the estrogen receptor alpha (ER-alpha) signaling pathway using the BG1 cell line in the presence of 0.1 nM 17-beta-estradiol (AID 1259244). Note: nearly all actives have a fitted effect of over 50% in size. In outline:
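VM7Luc4E2; 4xERE-luciferase; 0.1 nM E2 final; 22 h co-incubation, 37C; ONE-Glo luminescence after 30 min at room temperature.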

Assay [9] in a line: qHTS assay to identify small molecule phospholipidosis (PLD) inducers (AID 1259344; active = well fitted curve in the direction sought with a large enough effect; an effect the other way counts as inactive or inconclusive). The procedure, abridged: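 HepG2 cells on collagen I, attached 4 h at 37 C, were co-treated with compound and LipidTOX Red dye for 24 h at 37 C, then fixed with paraformaldehyde plus Hoechst 33342 and imaged by high-content microscopy for phospholipid accumulation.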
Assay [10] can be described thus: qHTS assay to identify small molecule HDAC inhibitors (AID 1259364).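 Note: wild-type HCT-116 cells with endogenous class I/II HDAC activity; top concentration of the series differs between compounds; nearly all actives have a fitted effect of over 45% in size.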 In outline: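 Relative class I and II HDAC activity is taken from the luminogenic signal in HCT-116 cells, with compound exposure 2 hr and reagent development 30 min at room temperature.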
The nature of assay [11]: qHTS assay to identify small molecule HDAC inhibitors - cell viability counter screen (AID 1259365). Note: series mostly up to about 92 µM; nearly all actives have a fitted effect of over 50% in size. The procedure, abridged:
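Wild-type HCT-116 cells, 1,500/well, cultured overnight, then compound-treated 2 h at 37 C. Viability measured as ATP luminescence with CellTiter-Glo after 30 min at room temperature.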

The nature of assay [12]: qHTS assay to identify small molecule agonists of the sonic hedgehog signaling (Shh) pathway - cell viability counter screen (AID 1259366). Note: nearly all actives have a fitted effect of over 50% in size. In outline:
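NIH/3T3-derived Gli1-Luc reporter cells, 2,000 per well, received compound after 4 h and were treated about 23 h at 37C. Viability measured in the same wells by CellTiter-Fluor fluorescence after 1 h.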

Assay [13] is described as follows: qHTS assay to identify small molecule antagonists of the sonic hedgehog signaling (Shh) pathway - cell viability counter screen (AID 1259367). Note: nearly all actives have a fitted effect of over 55% in size. The procedure, abridged:
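NIH/3T3-derived Gli1-Luc reporter cells (2,000 per well) rested 4 hr at 37 C, then received DMSO compounds plus conditioned medium. After 23 hr of treatment, CellTiter-Fluor was added for 1 hr at 37C and fluorescence read.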

Assay [14] can be described thus: qHTS assay to identify small molecule agonists of the sonic hedgehog signaling (Shh) pathway (AID 1259368; calls by dose curve;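 note: NIH/3T3-derived 3T3Gli1-Luc cells carrying a stable Gli1-driven firefly luciferase reporter; series mostly up to about 92 µM; nearly all actives have a fitted effect of over 15% in size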). In outline:
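Mouse fibroblast (NIH/3T3) reporter cells with stably integrated Gli1-Luc were treated 24 hr with compound; firefly luciferase luminescence served as the read-out.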

Assay [15] in a line: qHTS assay to identify small molecule antagonists of the sonic hedgehog signaling (Shh) pathway (AID 1259369; calls by dose curve; note: nearly all actives have a fitted effect of over 45% in size; note: potency is the fitted concentration of half-maximal effect). In outline: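 Conditioned medium drives Shh signalling in 3T3Gli1-Luc cells; compounds in DMSO co-applied, 24hr at 37 C, then luciferase luminescence.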
A short description of assay [16]: qHTS RealTime-Glo MT Cell Viability Assay in HEK293 cells - 24 hour (AID 1224886). In outline: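 Tox21 10K qHTS, HEK293, 600 cells/well, RealTime-Glo reagent co-dispensed with cells; 5 h preincubation, compound by pintool, 37 C, luminescence at 0–40 h.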
The nature of assay [17]: qHTS RealTime-Glo MT Cell Viability Assay in HEK293 cells - 8 hour (AID 1224887). The procedure, abridged:
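Tox21 screen in HEK293 using RealTime-Glo MT chemistry, with cells and reagent co-dispensed. Luminescence proportional to viable cell number was captured at intervals during 40 h compound exposure at 37 C.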

Assay [18] concerns the target Androgen receptor (Homo sapiens) (UniProt P10275). Description: qHTS assay to identify small molecule antagonists of the androgen receptor (AR) signaling pathway using the MDA cell line in the presence of 0.5 nM R1881 (AID 1259243). Note: nearly all actives have a fitted effect of over 50% in size. The procedure, abridged: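 We exposed MDA-kb2 cells to compounds under 0.5 nM R1881 stimulation for 16 hr at 37C and quantified MMTV-driven luciferase by luminescence.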

In assay [19] the target is Estrogen receptor beta (Homo sapiens) (UniProt Q92731). Put plainly: qHTS assay to identify small molecule agonists of the estrogen receptor beta (ER-beta) signaling pathway (AID 1259377; active = well fitted activation curve with a large enough effect in the signal ratio in the repeat runs, not every such curve was filed as active; the % refers to the signal ratio). The procedure, abridged: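 ER-beta-UAS-bla HEK293T cells in medium with 2% charcoal-stripped FBS were exposed to compounds for 16 h at 37C. Beta-lactamase reporter activity was read as fluorescence after 2 h with LiveBLAzer B/G FRET substrate at room temperature.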

Assay [20] has the same target. Put plainly: qHTS assay to identify small molecule antagonists of the estrogen receptor beta (ER-beta) signaling pathway (AID 1259378; active = well fitted inhibition curve with a large enough effect in the signal ratio in the repeat runs, not every such curve was filed as active; the % refers to the signal ratio). The procedure, abridged:
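ER-beta-UAS-bla HEK293T (GripTite) cells in 2% charcoal-stripped FBS medium were preincubated 6 hr at 37C, dosed with compound, then stimulated with 1 nM E2 (final) for 16 hr; beta-lactamase reporter read by B/G FRET fluorescence after 2 hr substrate loading.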

Unmarked numbers belong to inactive results. Records with an inconclusive call do not appear. The source made the active and inactive calls. Unless noted, calls come from the whole dose curve; as a rule, active = well fitted curve in the direction sought with a large enough effect in the repeat runs; inconclusive = weak or mixed curves; inactive = no such curve, though single readings can be large; an effect the other way counts as inactive or inconclusive.
% is set by controls: 0 for no effect and ±100 for the full control effect.

Sequence of Estrogen receptor (Homo sapiens) (P03372 whole entry, looked up): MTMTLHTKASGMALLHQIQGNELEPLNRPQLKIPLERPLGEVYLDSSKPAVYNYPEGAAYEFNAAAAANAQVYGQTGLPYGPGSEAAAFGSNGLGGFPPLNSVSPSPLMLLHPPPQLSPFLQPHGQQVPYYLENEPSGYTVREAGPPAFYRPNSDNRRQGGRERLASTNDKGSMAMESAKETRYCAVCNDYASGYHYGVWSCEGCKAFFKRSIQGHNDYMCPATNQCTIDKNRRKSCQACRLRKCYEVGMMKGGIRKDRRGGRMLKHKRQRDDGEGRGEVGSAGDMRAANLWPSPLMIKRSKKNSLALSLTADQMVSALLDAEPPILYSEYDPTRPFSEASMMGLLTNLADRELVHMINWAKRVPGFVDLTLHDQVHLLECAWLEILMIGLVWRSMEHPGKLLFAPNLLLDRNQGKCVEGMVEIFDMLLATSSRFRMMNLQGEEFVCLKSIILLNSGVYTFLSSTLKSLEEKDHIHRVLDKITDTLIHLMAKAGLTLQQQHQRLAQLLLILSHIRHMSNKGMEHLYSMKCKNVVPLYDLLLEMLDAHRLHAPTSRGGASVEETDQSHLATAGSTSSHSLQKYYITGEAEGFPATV
Sequence of Androgen receptor (Homo sapiens) (P10275 whole entry, looked up): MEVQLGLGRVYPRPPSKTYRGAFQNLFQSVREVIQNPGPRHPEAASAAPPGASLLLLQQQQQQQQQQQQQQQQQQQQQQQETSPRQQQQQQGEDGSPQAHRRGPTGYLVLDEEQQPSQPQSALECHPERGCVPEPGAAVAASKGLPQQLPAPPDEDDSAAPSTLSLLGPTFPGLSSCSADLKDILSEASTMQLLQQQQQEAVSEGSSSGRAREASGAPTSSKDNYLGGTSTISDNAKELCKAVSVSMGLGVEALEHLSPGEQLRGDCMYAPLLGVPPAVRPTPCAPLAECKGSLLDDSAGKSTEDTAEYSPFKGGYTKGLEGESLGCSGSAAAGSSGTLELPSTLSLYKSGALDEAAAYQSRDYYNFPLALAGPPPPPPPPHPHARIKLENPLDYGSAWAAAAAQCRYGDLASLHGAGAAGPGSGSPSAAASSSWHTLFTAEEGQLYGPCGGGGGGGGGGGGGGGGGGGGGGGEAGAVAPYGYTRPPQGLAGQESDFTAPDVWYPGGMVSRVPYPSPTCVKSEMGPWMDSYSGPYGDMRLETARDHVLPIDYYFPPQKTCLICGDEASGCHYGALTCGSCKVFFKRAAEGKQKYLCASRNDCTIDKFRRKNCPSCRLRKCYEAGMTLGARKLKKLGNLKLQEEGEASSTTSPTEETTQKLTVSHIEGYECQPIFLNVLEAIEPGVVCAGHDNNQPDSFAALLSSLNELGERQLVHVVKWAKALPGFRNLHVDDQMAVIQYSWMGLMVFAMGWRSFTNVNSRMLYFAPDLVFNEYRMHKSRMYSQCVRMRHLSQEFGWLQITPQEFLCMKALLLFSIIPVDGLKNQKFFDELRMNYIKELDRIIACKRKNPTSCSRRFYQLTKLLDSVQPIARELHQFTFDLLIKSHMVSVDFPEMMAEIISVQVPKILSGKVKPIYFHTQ
Sequence of Estrogen receptor beta (Homo sapiens) (Q92731 whole entry, looked up): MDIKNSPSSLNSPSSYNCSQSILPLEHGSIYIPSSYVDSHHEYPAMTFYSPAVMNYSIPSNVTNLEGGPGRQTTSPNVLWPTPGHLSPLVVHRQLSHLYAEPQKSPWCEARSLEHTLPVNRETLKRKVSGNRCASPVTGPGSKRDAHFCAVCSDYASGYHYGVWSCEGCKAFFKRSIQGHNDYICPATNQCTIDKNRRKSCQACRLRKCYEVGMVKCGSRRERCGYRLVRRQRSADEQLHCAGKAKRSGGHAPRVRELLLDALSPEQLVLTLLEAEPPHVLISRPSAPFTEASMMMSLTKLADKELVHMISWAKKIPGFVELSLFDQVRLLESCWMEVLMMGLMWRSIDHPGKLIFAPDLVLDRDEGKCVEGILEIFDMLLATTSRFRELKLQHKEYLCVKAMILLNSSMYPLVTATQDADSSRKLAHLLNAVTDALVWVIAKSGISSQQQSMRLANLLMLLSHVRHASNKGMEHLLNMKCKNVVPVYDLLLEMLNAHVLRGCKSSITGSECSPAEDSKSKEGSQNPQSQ

As to `O=C(N[C@H](CO)[C@H](O)c1ccc([N+](=O)[O-])cc1)C(Cl)Cl`, the Potency result in assay [1], in assay [2], in [3], in [4], in assay [5] and in assay [6] was “inactive” each time. For the same compound, the Potency entry in assay [7], in assay [8], in [9], in assay [10], in [11] and in assay [12] was “inactive” each time. For the same compound, the Potency result in assay [13], in assay [14] and in [15] was “inactive” each time.

For `N#Cc1ccc(C/C(=N/NC(=O)Nc2ccc(OC(F)(F)F)cc2)c2cccc(C(F)(F)F)c2)cc1`, the Potency entry in assay [1], in assay [16], in assay [17], in assay [3], in [4] and in [5] was “inactive” in each case. The Potency entry in assay [6], in assay [7], in [18], in assay [8], in assay [10] and in assay [11] was “inactive” in each case. The Potency result in assay [12], in assay [13] and in assay [14] was “inactive” in each case.

For `C=CC(C)(C)O`, the Potency result in assay [1], in assay [16], in assay [17], in [3], in assay [4] and in assay [5] was “inactive” in each case. For the same compound, the Potency entry in assay [6], in assay [7], in [18], in assay [8], in assay [10] and in assay [11] was “inactive” each time. In addition, the Potency entry in assay [12], in assay [13], in assay [14], in [15] and in [20] was “inactive” each time. The outcome in assay [19] was inactive.

Regarding `C=C[Si](C)(C)Cl`, the cytotoxicity increase was -2.48% [at 6.97 µM] in assay [1] and -7.78% [at 6.97 µM] in assay [5]. Further, the activity change, negative = cytotoxic in assay [2] is -9.49% [at 6.97 µM]. Further, the activity change, negative = cytotoxicity in [17] was -4.42% [at 6.97 µM]; in assay [4] it was -16.4% [at 6.97 µM]; in [6] it was -11.6% [at 8.39 µM]; in [11], -0.871% [at 8.39 µM]. In addition, the activity change in assay [3] was -2.03% [at 6.97 µM, stronger effect = higher value]; in assay [14], 1.18% [at 8.39 µM, stronger effect = higher value]. For the same compound, the viability change, negative = cytotoxic in assay [7] is 0.0065% [at 8.39 µM]; in [12], 9.73% [at 8.39 µM]; in assay [13] it was -1.01% [at 8.39 µM]. In addition, the activity change, negative = inhibition in [10] is 3.64% [at 8.39 µM].

As for `Nc1cccnc1N`, the Potency result in [1], in assay [2], in [17], in [3], in [4] and in assay [5] was “inactive” each time. Also, the Potency entry in assay [7], in assay [8], in assay [10] and in assay [14] was “inactive” throughout.

As to `COc1c(Br)cc(Br)c(C)c1Br`, the Potency result in assay [1], in assay [2], in assay [3], in assay [4], in assay [5] and in assay [6] was “inactive” each time. Also, the Potency result in [7], in assay [10], in assay [11], in assay [12], in assay [13] and in [14] was “inactive” in each case. Besides, in [15], the Potency result is “inactive”.

In the case of `CC(Cc1ccc(O)c(O)c1)C(C)Cc1ccc(O)c(O)c1` (stereo not drawn), the Potency entry in [1], in [3], in [4], in [6], in [7] and in assay [8] was “inactive” throughout. Moreover, the Potency result in [10] and in assay [14] was “inactive” throughout. For the same compound, the Potency in assay [15] was 13.7 µM (active).

The record behind these values is PubChem BioAssay (Tox21).
